Assay [1] can be described thus: Tanguay_ZF_120hpf_AXIS: Oregon State University Tanguay Lab 120 Hour Post-fertilization zebrafish Assay for Axial Malformation (AID 2284398). The method, boiled down: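 Scoring was binary (present or absent) for body-axis defects, judged by brightfield imaging at 120 hpf in surviving larvae. Exposure was static at 28C from 6 hpf in chorion-free 5D wild-type embryos, with 0.64% DMSO vehicle.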

Assay [2] is described as follows: Tanguay_ZF_120hpf_BRN: Oregon State University Tanguay Lab 120 Hour Post-fertilization zebrafish Assay for Brain Region Malformation (AID 2284402). The method, boiled down:
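Binary brightfield scoring of brain malformation at 120 hpf in 5D wild-type larvae, chorion removed with pronase at 4 hpf. Static exposure began at 6 hpf, 28C, sealed plates, DMSO 0.64% (vol/vol) as vehicle baseline.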

The nature of assay [3]: Tanguay_ZF_120hpf_TCHR: Oregon State University Tanguay Lab 120 Hour Post-fertilization zebrafish Assay for Touch Responsive (AID 2284403). The method, boiled down:
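Binary touch-response calls are made at 120 hpf in 5D wild-type zebrafish larvae. These larvae were dechorionated with pronase and exposed singly from 6 hpf in sealed, dark plates at 28 °C with 0.64% DMSO final; dead embryos are excluded.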

The nature of assay [4]: Tanguay_ZF_120hpf_ANY: Oregon State University Tanguay Lab 120 Hour Post-fertilization zebrafish Assay for Any Mortality and Malformation (AID 2284404). The essentials:
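Dechorionated Tropical 5D wild-type embryos, one per well from 6 hpf, static exposure in sealed, dark plates at 28C until 120 hpf, 0.64% DMSO final. Brightfield scoring of mortality and malformations as binary presence/absence, pooling 13 morphology endpoints.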

A short description of assay [5]: CCTE_Padilla_ZF_Score.Edema: CCTE's 144 Hour Post-fertilization zebrafish Assay Score for Edema Malformation, Padilla Lab (AID 2284406). The essentials: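 Edema scored at 6 dpf by two blinded observers under a stereo microscope, in single outbred wild-type larvae exposed from 6-8 hpf in sealed wells (Hanks', 26C, 14:10 h light) and chemical-free after a 5 dpf rinse.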

A short description of assay [6]: CCTE_Padilla_ZF_Score.Spine: CCTE's 144 Hour Post-fertilization zebrafish Assay Score for Spine Malformation, Padilla Lab (AID 2284407). The method, boiled down:
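Spine malformation scored at 6 dpf by two independent blinded observers under stereomicroscope, after static sealed exposure from 6–8 hpf at 26C in Hanks' solution with rinse on 5 dpf. Positive-direction fit against DMSO control.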

Assay [7] is described as follows: CCTE_Padilla_ZF_Score.Swim_bladder: CCTE's 144 Hour Post-fertilization zebrafish Assay Score for Swim Bladder Malformation, Padilla Lab (AID 2284408). The method, boiled down: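 Swim bladder inflation scored at 6 dpf by two blinded observers under a stereo microscope. Exposure ran from 6–8 hpf in sealed wells of 10% Hanks' at 26C, with rinsing at 5 dpf; DMSO served as baseline.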

Assay [8] in a line: CCTE_Padilla_ZF_Score.Position: CCTE's 144 Hour Post-fertilization zebrafish Assay Score for Position, Padilla Lab (AID 2284409). The essentials:
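Wild-type zebrafish embryos (with chorions) exposed singly from 6–8 hpf in sealed wells of Hanks' solution at 26C, rinsed at 5 dpf. At 6 dpf, blinded assessors scored abnormal water-column position by brightfield stereomicroscopy, relative to DMSO.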

A short description of assay [9]: CCTE_Padilla_ZF_Score.Living: CCTE's 144 Hour Post-fertilization zebrafish Assay Score for Viability, Padilla Lab (AID 2284410).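 Also: larval death at 6 dpf judged by absent heartbeat or coagulation.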 The method, boiled down:
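Mortality at 6 dpf, judged as absent heartbeat or coagulation by two blinded observers, after sealed static exposure beginning at 6–8 hpf at 26C. Larvae were rinsed free of chemical at 5 dpf, and activity was fitted relative to DMSO.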

A short description of assay [10]: CCTE_Padilla_ZF_Score.Tail: CCTE's 144 Hour Post-fertilization zebrafish Assay Score for Tail Malformation, Padilla Lab (AID 2284414). The essentials: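 Tail malformations were scored at 6 dpf by two blinded assessors under a stereo microscope. Chorionated embryos had been exposed from 6-8 hpf in sealed wells of 10% Hanks' at 26 C, then rinsed free of chemical at 5 dpf.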

The nature of assay [11]: CCTE_Padilla_ZF_Score.Blood_pooling: CCTE's 144 Hour Post-fertilization zebrafish Assay Score for Blood Pooling, Padilla Lab (AID 2284415). The method, boiled down: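 Blood pooling was scored at 6 dpf under a stereo microscope by two blinded assessors, fitted upward against DMSO. Single embryos were dosed at 6–8 hpf in 10% Hanks', kept sealed at 26C (14:10 h cycle) and rinsed at 5 dpf.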

A short description of assay [12]: CCTE_Padilla_ZF_Score.Any: CCTE's 144 Hour Post-fertilization zebrafish Assay Score for Any Mortality or Malformation, Padilla Lab (AID 2284416). The method, boiled down:
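Wild-type zebrafish embryos with chorions, one per well in 10% Hanks' from 6–8 hpf, dosed in sealed plates at 26 C, 14:10 h light:dark; rinsed at 5 dpf; blinded scoring at 6 dpf for death or malformation, versus DMSO.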

The test system of assay [13] is SRY-box transcription factor 17 (SOX17) Protein Expression, Deisenroth Lab, SOX17 (gene 64321). The experiment in a line: CCTE_Deisenroth_DEVTOX-GLR_Endo_SOX17: CCTE's DevTox GLR-Endo Assay Evaluation of SRY-box transcription factor 17 (SOX17) Protein Expression, Deisenroth Lab (AID 2284413). The essentials: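 Human RUES2-GLR cells carrying an inducible fluorescent reporter are differentiated in defined media for 48 h and dosed twice, 24 h apart. After fixation and nuclear staining, imaging yields SOX17+ cell percentage relative to 0.2% DMSO-treated differentiated cells.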

Assay [14] deals with Brachyury (BRA) Protein Expression, TBXT (gene 6862). In words: CCTE_Deisenroth_DEVTOX-GLR_Endo_BRA: CCTE's DevTox GLR-Endo Assay Evaluation of Brachyury (BRA) Protein Expression, Deisenroth Lab (AID 2284417). The method, boiled down:
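Endpoint is the fraction of BRA reporter-positive cells over total nuclei, corrected by subtracting the 0.2% DMSO value. Chemicals (1 nM - 200 uM, 10 points) were dosed twice during 48 h differentiation of RUES2-GLR cells, read by imaging.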

Assay [15] in a line: CCTE_Deisenroth_DEVTOX-GLR_Endo_CellCount: Viability Assessment in CCTE's DevTox GLR-Endo Assay, Deisenroth Lab (AID 2284420). The method, boiled down: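 Human pluripotent RUES2-GLR line; 24 h pre-seed; 48 h endoderm-directed differentiation; 2 doses, q24h; 10 conc., 1 nM - 200 uM; fix + nuclear dye; 5 fields/well imaged; readout = nuclei count, % change vs 0.2% DMSO; n=4.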

In assay [16] the test system is SRY-box transcription factor 17 (SOX17) Protein Expression, Deisenroth Lab, SOX17 (gene 64321). In words: CCTE_Deisenroth_DEVTOX-GLR_Pluri_SOX17: CCTE's DevTox GLR-Pluri Assay Evaluation of SRY-box transcription factor 17 (SOX17) Protein Expression, Deisenroth Lab (AID 2284427; active = hit-call score of the fitted dose curve at least 0.9, where 1 is the maximum). The method, boiled down: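 Human RUES2-GLR pluripotent line; 24 h seeding, 48 h defined-media differentiation, 2 doses q24h, 10 conc 1 nM - 200 uM. Fix, nuclear stain, image 5 fields/well. Endpoint = %SOX17+ minus 0.2% DMSO; n=4.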

The subject of assay [17] is SRY-box transcription factor 2 (SOX2) Protein Expression, Deisenroth Lab, SOX2 (gene 6657). In words: CCTE_Deisenroth_DEVTOX-GLR_Pluri_SOX2: CCTE's DevTox GLR-Pluri Assay Evaluation of SRY-box transcription factor 2 (SOX2) Protein Expression, Deisenroth Lab (AID 2284428). The method, boiled down: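 Steps: seed RUES2-GLR cells for 24 h; start 48 h differentiation in defined media; dose test chemicals at 0 and 24 h (1 nM–200 uM); fix, stain nuclei, image; compute SOX2+ percentage against 0.2% DMSO wells.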

Assay [18] deals with Brachyury (BRA) Protein Expression, Deisenroth Lab, TBXT (gene 6862). In words: CCTE_Deisenroth_DEVTOX-GLR_Pluri_BRA: CCTE's DevTox GLR-Pluri Assay Evaluation of Brachyury (BRA) Protein Expression, Deisenroth Lab (AID 2284429; active = hit-call score of the fitted dose curve at least 0.9, where 1 is the maximum). The essentials:
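RUES2-GLR reporter line; 48 h mesoderm differentiation; two exposures, 24 h apart; 1 nM - 200 uM, 10 points; nuclear stain, high-content imaging, 5 fields/well; endpoint = %BRA+ cells of total count minus 0.2% DMSO; n=4.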

Assay [19] can be described thus: CCTE_Deisenroth_DEVTOX-GLR_Pluri_CellCount: Viability Assessment in CCTE's DevTox GLR-Pluri Assay Evaluation of Total Cell Counts, Deisenroth Lab (AID 2284430). The essentials: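 Cytotoxicity readout: fluorescent nuclei counts by high-content imaging, expressed as percent change relative to 0.2% DMSO. Human RUES2-GLR pluripotent line differentiated 48 h, dosed twice at 24-h intervals across 1 nM - 200 uM (10 points).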

The structures appear in SMILES notation. Records with an inconclusive call do not appear. Active and inactive are the calls of the source. The calls were made as follows, unless noted: active = hit-call score of the fitted dose curve at least 0.9, where 1 is the maximum; inactive = score below 0.9.

Take `OCCC(F)(F)C(F)(F)C(F)(F)C(F)(F)F`: the outcome in [1], in assay [2], in [3], in assay [4], in [5] and in [6] was inactive. The outcome in assay [7], in assay [8], in [9], in [10], in assay [11] and in assay [12] was inactive.

As for `FC(F)(F)C(F)(F)C(F)(F)C(F)(F)C(F)(F)C(F)(F)I`, the result in assay [1], in assay [2], in assay [3], in assay [4], in assay [5] and in assay [6] was inactive. Also, the compound was called inactive in assay [7], in assay [8], in assay [9], in assay [10], in assay [11] and in assay [12].

Regarding `FC(F)(F)COC(OCC(F)(F)F)OCC(F)(F)F`, the result in assay [1], in assay [2], in assay [3], in [4], in assay [5] and in [6] was inactive. The result in assay [7], in assay [8], in assay [9], in assay [10], in [11] and in assay [12] was inactive.

As for `CCCC(CCC)C(=O)O`, the outcome in assay [13], in assay [14], in assay [15], in assay [16], in assay [17] and in [18] was inactive. Further, the call in [19] was inactive.

Take `C[Si](C)(C)C(F)(F)C(F)(F)C(F)(F)F`: the result in [1], in assay [2], in [3], in assay [4], in assay [5] and in [6] was inactive. The compound was classed as inactive in assay [7], in [8], in assay [9], in assay [10], in assay [11] and in [12].

Broadly, the AC50 is the concentration at which the activity in the assay is half-maximal. Take `FC(F)C(F)(F)COCC1CO1` (centres undefined): the outcome in [1], in assay [2], in [3], in [4], in assay [6] and in assay [8] was inactive. Also, the result in assay [9], in assay [10] and in assay [11] was inactive. Further, the figures for the AC50 in [5], in assay [7] and in [12] were 29.5 µM (active), 32.2 µM (active) and 30.7 µM (active), respectively.

Consider `NCC(F)(F)C(F)(F)C(F)(F)C(F)(F)F`, for which the call in assay [1], in assay [2], in assay [3], in [4], in assay [5] and in assay [6] was inactive. In addition, the result in assay [7], in assay [8], in assay [9], in [10], in assay [11] and in [12] was inactive.

The record behind these values is PubChem BioAssay (EPA / NIEHS).
